Columns and labels:
Details in all cases: concentration: 1 μM, replicates: in singlicate; n = 1
HIPK4 = system: HIPK4
HPK1 = system: HPK1
HUNK = system: HUNK
ICK = system: ICK
IGF1R = system: IGF1R
IKK-alpha = system: T1, IKK-alpha
T1 construct: gene CHUK

IKK-beta = system: T2, IKK-beta
T2 construct: gene IKBKB

IKK-epsilon = system: T3, IKK-epsilon
T3 construct: gene IKBKE

INSRR = system: INSRR
INSR = system: INSR
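Also: KINOMEscan kinase panel screen.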

Structure (SMILES)	%Inh (HIPK4)	%Inh (HPK1)	%Inh (HUNK)	%Inh (ICK)	%Inh (IGF1R)	%Inh (IKK-alpha)	%Inh (IKK-beta)	%Inh (IKK-epsilon)	%Inh (INSRR)	%Inh (INSR)
Cl.Cl.Cl.N#Cc1ccc(CCNc2nccc(-c3cccc(CN4CCNCC4)c3)n2)cc1 [GSK2137462]	26%	48%	0%	5%	11%	0%	0%	20%	0%	87%
COc1ccc(Nc2nccc(N3CCC(NC(=O)C(C)c4ccc(Cl)cc4)C3)n2)cc1 (stereo not shown) [GSK1379735]	9%	51%	0%	18%	0%	0%	0%	0%	28%	11%
COc1ccc(CSc2nnc(-c3ccc4c(c3)CCO4)o2)cc1	0%	0%	0%	0%	0%	0%	0%	0%	0%	0%
CNCc1ccc2nc(NC(=O)c3ccc(C(C)(C)C)cc3)cn2c1	5%	12%	19%	27%	0%	8%	6%	15%	2%	9%
CC(=O)c1c(C)c2cnc(Nc3ccc(N4CCNCC4)cn3)nc2n(C2CCCC2)c1=O	8%	0%	0%	0%	0%	0%	0%	15%	0%	0%
Cc1ccc(NC(=O)c2ccc(Cl)cc2)cc1-c1ccc(C(=O)Nc2ccncc2)cc1 [GSK1398467]	0%	36%	8%	0%	11%	12%	6%	15%	0%	0%
CN1c2ccc(-c3ccc(C(N)=O)cc3)cc2-c2[nH]ncc2S1(=O)=O	4%	28%	0%	0%	5%	0%	0%	0%	0%	0%
CS(=O)(=O)Cc1ccc(Nc2nccc(-c3c(-c4cccc(NC(=O)C5CCCCC5)c4)nn4ncccc34)n2)cc1 [GSK350559]	0%	14%	7%	14%	68%	0%	12%	32%	20%	42%
CC(C)c1ccc(O)cc1Nc1ccnc2ccc(C(F)(F)F)cc12 [GW482059]	10%	23%	0%	0%	3%	0%	0%	0%	7%	0%
COc1ccc(CSc2nnc(-c3ccc4ncsc4c3)o2)cc1C(F)(F)F	0%	0%	1%	0%	0%	0%	0%	0%	1%	0%
COc1cccc(CNC(=O)NC2CCN(c3ccnc(Nc4ccc(F)cc4)n3)C2)c1 (stereo not shown) [GSK1379723]	0%	40%	0%	21%	4%	44%	14%	0%	18%	0%
Nc1nccc(-c2c(-c3ccc(F)cc3)ncn2C2CCN(Cc3ccccc3)CC2)n1 [SB-219980]	0%	11%	37%	1%	0%	0%	0%	5%	1%	0%
Cc1ccccc1-c1cc(-c2c[nH]nc2-c2ccccn2)ccn1 [GW680061]	0%	32%	27%	0%	2%	46%	38%	0%	0%	28%
Fc1ccc(-c2nc[nH]c2-c2ccncc2)cc1 [SB-217360]	0%	0%	55%	0%	3%	9%	0%	0%	0%	24%
c1ccc(-c2ccnc3[nH]ccc23)cc1 [SB-693578]	0%	48%	2%	13%	14%	47%	64%	0%	0%	5%
CCn1c(-c2ccccc2)nc2cnccc21 [SB-733416]	0%	48%	0%	46%	7%	37%	43%	19%	2%	4%
CNc1nc(-c2ccc3c(N)n[nH]c3c2)cc(N2C[C@@H](C(=O)NC3CCCCC3)OC[C@H]2C)n1 [GSK2375584]	0%	14%	21%	12%	8%	0%	0%	30%	0%	6%

Structure (SMILES)	%Inh (HIPK4)	%Inh (HPK1)	%Inh (HUNK)	%Inh (ICK)	%Inh (IGF1R)	%Inh (IKK-alpha)	%Inh (IKK-beta)	%Inh (IKK-epsilon)	%Inh (INSRR)	%Inh (INSR)
CCCCc1nn2ncccc2c1-c1ccnc(NC2CC2)n1 [GW684374]	0%	3%	2%	7%	0%	0%	3%	0%	0%	0%
COC(=O)C(NC(=O)NC1CCN(c2ccnc(Nc3ccc(F)cc3)n2)C1)c1ccccc1 (stereo not shown) [GSK1379712]	8%	51%	0%	9%	5%	0%	0%	32%	0%	2%
CC(=O)c1cccc(NC(=O)NC2CCN(c3ccnc(Nc4ccc(F)cc4)n3)C2)c1 (stereo not shown) [GSK1379710]	0%	50%	0%	5%	0%	4%	1%	33%	0%	12%
Cc1cnc(N)c(/C=C/c2cncc(C(=O)NCCc3ccc(Cl)cc3Cl)c2)c1.Cl [GSK190937]	17%	45%	10%	0%	8%	19%	46%	29%	0%	31%
Cc1c(Cn2c3ccccc3n3c(=O)cc(N4CCOCC4)nc23)cccc1C(F)(F)F [GSK2306394]	0%	5%	0%	6%	33%	35%	27%	0%	11%	0%
O=C(Nc1n[nH]c2nc(-c3cccs3)c(Br)cc12)C1CC1 [SB-735297]	10%	16%	0%	24%	0%	0%	9%	0%	0%	0%
O=C(Nc1n[nH]c2nc(-c3cccs3)c(Br)cc12)C1CCCC1 [SB-743341]	4%	14%	23%	65%	3%	0%	0%	4%	26%	2%
Fc1ccc(-c2nc3n(c2-c2ccncc2)CCS3)cc1 [GI98581]	0%	44%	8%	0%	17%	0%	0%	0%	6%	0%
CNc1nc(-c2ccc3c(N)n[nH]c3c2)cc(N2C[C@@H](C(=O)Nc3ccccc3)CC[C@H]2C)n1 [GSK2298859]	0%	18%	0%	0%	11%	0%	0%	24%	0%	0%
Cc1ccc(NC(=O)Nc2ccccc2F)cc1-c1ccc(C(=O)Nc2ccncc2)cc1 [GSK1398477]	0%	44%	31%	18%	0%	0%	6%	19%	11%	16%
Cc1ccc(NC(=O)Nc2ccc(Cl)cc2)cc1-c1ccc(C(=O)Nc2ccncc2)cc1 [GSK1398472]	0%	43%	23%	17%	6%	0%	8%	5%	0%	0%
NS(=O)(=O)c1cccc(N/C=C2\C(=O)Nc3ccc(S(=O)(=O)Cc4c(Cl)cccc4Cl)cc32)c1 [GSK398099]	0%	49%	0%	15%	0%	0%	15%	26%	0%	5%
COc1cccc(NC(=O)Nc2ccc(C)c(-c3ccc(C(=O)Nc4ccncc4)cc3)c2)c1 [GSK1398474]	27%	78%	2%	17%	12%	0%	84%	22%	0%	0%
COc1cc2ncnc(Nc3cccc(Br)c3)c2cc1OC.Cl [GI230329]	68%	50%	6%	3%	0%	0%	0%	18%	0%	0%
COC(=O)c1cccc(NC(=O)NC2CCN(c3ccnc(Nc4ccc(F)cc4)n3)C2)c1 (stereo not shown) [GSK1379725]	0%	51%	0%	17%	0%	0%	5%	0%	0%	0%
Cc1cccc2c(-c3ccncn3)c(-c3ccc(F)cc3)nn12 [GW515532]	8%	3%	0%	9%	0%	37%	18%	0%	16%	75%
FC(F)(F)c1ccccc1-c1cc(-c2c[nH]nc2-c2ccccn2)ccn1 [GW679396]	0%	0%	0%	3%	0%	0%	0%	100%	0%	0%

— paper PMC5540273 (PLoS ONE, 2017)
